The panel holds about 83,000 compounds, 20% with a hit somewhere; the sample as a whole holds those more often.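 Single-dose data. Exposure time 48 hours. Values below 10 considered active.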 Values without a mark were called inactive. Active and inactive are the calls of the source.
Assays:
Assay in all cases: NCI-60 one-dose screen, 48 h (100 = growth as untreated, 0 = no growth, -100 = all killed)
Conditions in all cases: 10 µM
[1] = test system: DU-145 prostate
[2] = test system: K-562 leukemia
[3] = test system: MALME-3M melanoma
[4] = test system: MDA-MB-231 breast
[5] = test system: RXF 393 renal
[6] = test system: SF-268 CNS
[7] = test system: SF-295 CNS
[8] = test system: SF-539 CNS
[9] = test system: UACC-257 melanoma
[10] = test system: M14 melanoma
[11] = test system: HCT-15 colon
[12] = test system: HT29 colon
[13] = test system: SNB-75 CNS
[14] = test system: SNB-19 CNS
[15] = test system: U251 CNS
[16] = test system: PC-3 prostate
[17] = test system: SK-MEL-5 melanoma
[18] = test system: UACC-62 melanoma
[19] = test system: LOX IMVI melanoma
[20] = test system: SK-MEL-28 melanoma

Cc1ccc(C)c(S(=O)(=O)NC2c3ccccc3Oc3ccccc32)c1
growth [1]: 112% | growth [2]: 90% | growth [3]: 93.2% | growth [4]: 95.2% | growth [5]: 91.3% | growth [6]: 95% | growth [7]: 98.1% | growth [8]: 97.3% | growth [9]: 109% | growth [10]: 101% | growth [11]: 94% | growth [12]: 88.8% | growth [13]: 91% | growth [14]: 102% | growth [15]: 92.1% | growth [16]: 89% | growth [17]: 101% | growth [18]: 95.1% | growth [19]: 94.1% | growth [20]: 106%

CC(C)OCc1cc(CN2CCN(c3cccc(Cl)c3)CC2)c(O)c2ncccc12
growth [1]: 11.8% | growth [2]: 3.38% (active) | growth [3]: -40.6% (active) | growth [4]: -41.9% (active) | growth [5]: -14.9% (active) | growth [6]: 5.89% (active) | growth [7]: -71.8% (active) | growth [8]: -6.98% (active) | growth [9]: -36.7% (active) | growth [10]: -17% (active) | growth [11]: 4.08% (active) | growth [12]: -17.1% (active) | growth [13]: -25.3% (active) | growth [14]: 19.6% | growth [15]: -37.8% (active) | growth [16]: -0.0543% (active) | growth [17]: -85.2% (active) | growth [18]: -61.2% (active) | growth [19]: -73.3% (active) | growth [20]: -2.34% (active)

CC(C)C[C@H](NC(=O)CCn1ccc2ccccc2c1=O)B(O)O
growth [1]: 59.6% | growth [2]: 62.7% | growth [3]: 38.2% | growth [4]: 53.8% | growth [5]: -5.99% (active) | growth [6]: 69.9% | growth [7]: 41% | growth [8]: -11.4% (active) | growth [9]: 34.5% | growth [10]: 38% | growth [11]: 61.7% | growth [12]: 25.7% | growth [13]: 77.8% | growth [14]: 66.1% | growth [15]: 68.2% | growth [16]: 56% | growth [17]: 29.1% | growth [18]: 33.3% | growth [19]: 40.6% | growth [20]: 36.9%

COc1ccc(-n2nnc3c(sc4ccccc43)c2=O)cc1
growth [1]: 60.2% | growth [2]: 91.5% | growth [3]: 80.6% | growth [4]: 53.8% | growth [5]: 45% | growth [6]: 53.1% | growth [7]: 42.3% | growth [8]: 54.7% | growth [9]: 80.8% | growth [10]: 86.5% | growth [11]: 102% | growth [12]: 43.8% | growth [13]: -9.25% (active) | growth [14]: 33.7% | growth [15]: 18.9% | growth [16]: 73% | growth [17]: 74.5% | growth [18]: 93.9% | growth [19]: 74.4% | growth [20]: 82.8%

CS(=O)(=O)Nc1ccc(Nc2c3ccccc3nc3cc(Cl)ccc23)cc1
growth [1]: 24.2% | growth [2]: 20.6% | growth [3]: 28.3% | growth [4]: 86.5% | growth [5]: 20.9% | growth [6]: 37.6% | growth [7]: -13.5% (active) | growth [8]: 30.7% | growth [9]: 48% | growth [10]: 36.6% | growth [11]: 39.6% | growth [12]: 22.4% | growth [13]: 30.9% | growth [14]: 44.7% | growth [15]: 19.9% | growth [16]: 33.8% | growth [17]: 18.6% | growth [18]: 36.8% | growth [19]: 19.5% | growth [20]: 72.6%

COc1cc(C2=Nc3c/c(=C\c4c(O)[nH]c5ccc(Cl)cc45)ccc3=N2)cc(OC)c1OC
growth [1]: 4.46% (active) | growth [2]: 17.3% | growth [3]: -51.8% (active) | growth [4]: 2.35% (active) | growth [5]: 1.13% (active) | growth [6]: -51.5% (active) | growth [7]: 83.3% | growth [8]: -52.4% (active) | growth [9]: -77% (active) | growth [10]: -21.6% (active) | growth [11]: 24.8% | growth [12]: -73.3% (active) | growth [13]: 50.1% | growth [14]: -30.9% (active) | growth [15]: -90.6% (active) | growth [16]: 21.7% | growth [17]: -92.2% (active) | growth [18]: 31.8% | growth [19]: 2.31% (active) | growth [20]: -35.7% (active)

O=C1/C(=C/c2ccc(O)cc2)Cc2ccc(Cl)cc21
growth [1]: 111% | growth [2]: 81.8% | growth [3]: 106% | growth [4]: 61.5% | growth [5]: 59.7% | growth [6]: 95.9% | growth [7]: 92.3% | growth [8]: 82.6% | growth [9]: 86% | growth [10]: 82.5% | growth [11]: 89.2% | growth [12]: 110% | growth [13]: 73.4% | growth [14]: 93.9% | growth [15]: 95.8% | growth [16]: 92.6% | growth [17]: 79.3% | growth [18]: 77.3% | growth [19]: 84.2% | growth [20]: 114%

O=C(COc1ccc(-c2nc3ccccc3[nH]2)cc1)N=Nc1c(O)[nH]c2ccccc12
growth [1]: 101% | growth [2]: 44.8% | growth [3]: 80.9% | growth [4]: 84.5% | growth [5]: 107% | growth [6]: 98.3% | growth [7]: 102% | growth [8]: 106% | growth [9]: 110% | growth [10]: 116% | growth [11]: 105% | growth [12]: 100% | growth [13]: 104% | growth [14]: 93.4% | growth [15]: 55.9% | growth [16]: 86.5% | growth [17]: 102% | growth [18]: 96.2% | growth [19]: 100% | growth [20]: 99.7%

N#CN1CC[C@H](C(=O)Nc2ncc(-c3ccccc3)s2)C1
growth [1]: 0.607% (active) | growth [2]: 2.31% (active) | growth [3]: -16.4% (active) | growth [4]: 3.84% (active) | growth [5]: -45% (active) | growth [6]: 0.182% (active) | growth [7]: 18.8% | growth [8]: -16.9% (active) | growth [9]: -8.04% (active) | growth [10]: -7.98% (active) | growth [11]: 3.19% (active) | growth [12]: -35.6% (active) | growth [13]: -43.8% (active) | growth [14]: 12.4% | growth [15]: 2.64% (active) | growth [16]: 11.1% | growth [17]: -56% (active) | growth [18]: -37.1% (active) | growth [19]: 4.1% (active) | growth [20]: 5.29% (active)

Cc1cc(C)c(C(=O)OC(C)CNC2CCCCC2)c(C)c1 (stereo not given)
growth [1]: 106% | growth [2]: 81.2% | growth [3]: 108% | growth [4]: 102% | growth [5]: 105% | growth [6]: 99.7% | growth [7]: 97.7% | growth [8]: 99.2% | growth [9]: 97.7% | growth [10]: 90.5% | growth [11]: 97.5% | growth [12]: 90.5% | growth [13]: 92.1% | growth [14]: 97.5% | growth [15]: 97.8% | growth [16]: 93.9% | growth [17]: 101% | growth [18]: 103% | growth [19]: 88.3% | growth [20]: 105%

C=C[C@]1(C)C=C2C(=O)[C@@]3(O)OC(=O)[C@@]4(CCCC(C)(C)[C@H]34)[C@@]2(O)CC1
growth [1]: -99.4% (active) | growth [2]: 1.73% (active) | growth [3]: -69.6% (active) | growth [4]: -71.9% (active) | growth [5]: -97.4% (active) | growth [6]: -66.7% (active) | growth [7]: -17.2% (active) | growth [8]: -97.6% (active) | growth [9]: -93% (active) | growth [10]: -89% (active) | growth [11]: -30.5% (active) | growth [12]: -2.72% (active) | growth [13]: -78.8% (active) | growth [14]: 26.5% | growth [15]: -94% (active) | growth [16]: -74.7% (active) | growth [17]: -99.1% (active) | growth [18]: -87.2% (active) | growth [19]: -96.7% (active) | growth [20]: -98.8% (active)

CC(=O)c1c(O)cc2c3c1OC(C)(C)C1CCC(C)(CC31)O2 (stereo not given)
growth [1]: 104% | growth [2]: 90.1% | growth [3]: 93.8% | growth [4]: 106% | growth [5]: 94.8% | growth [6]: 98.3% | growth [7]: 90.2% | growth [8]: 89.8% | growth [9]: 126% | growth [10]: 92.2% | growth [11]: 97.5% | growth [12]: 90.6% | growth [13]: 96% | growth [14]: 98.7% | growth [15]: 102% | growth [16]: 88.8% | growth [17]: 83.1% | growth [18]: 88.5% | growth [19]: 97.9% | growth [20]: 111%

N#Cc1cnc2ccc(NCc3cnc[nH]3)cc2c1Nc1ccc(F)c(Cl)c1
growth [1]: 39.5% | growth [2]: 66.8% | growth [3]: 110% | growth [4]: 78% | growth [5]: 52.8% | growth [6]: 63.2% | growth [7]: 94.4% | growth [8]: 92.1% | growth [9]: 84.3% | growth [10]: 72.1% | growth [11]: 88.4% | growth [12]: 82% | growth [13]: 86.4% | growth [14]: 76.8% | growth [15]: 58.8% | growth [16]: 70.1% | growth [17]: 87.5% | growth [18]: 83% | growth [19]: 58.2% | growth [20]: 98%

C[n+]1c(/C=C/c2c[nH]c3ccccc23)ccc2ccccc21
growth [1]: 60.9% | growth [2]: 23.3% | growth [3]: 68.6% | growth [4]: 68.8% | growth [5]: 84% | growth [6]: 72.6% | growth [7]: 47.5% | growth [8]: 87% | growth [9]: 76.8% | growth [10]: 75.2% | growth [11]: 90.7% | growth [12]: 49.2% | growth [13]: 90.9% | growth [14]: 68.4% | growth [15]: 69.9% | growth [16]: 52.1% | growth [17]: 59.2% | growth [18]: 54.2% | growth [19]: 60.5% | growth [20]: 84.8%

COc1ccc(-c2cn[nH]c2-c2cc(OC)c(OC)c(OC)c2)cc1
growth [1]: 4.46% (active) | growth [2]: 6.36% (active) | growth [3]: 76.4% | growth [4]: 8.75% (active) | growth [5]: 14.8% | growth [6]: 19.7% | growth [7]: 6.26% (active) | growth [8]: -32% (active) | growth [9]: 49.2% | growth [10]: 3.85% (active) | growth [11]: 10.8% | growth [12]: 3.22% (active) | growth [13]: 44.7% | growth [14]: 45.5% | growth [15]: 16.2% | growth [16]: 14.1% | growth [17]: -17.1% (active) | growth [18]: 38% | growth [19]: 27.3% | growth [20]: 43.6%
